Assay results from PubChem BioAssay (NCI).
Compounds without any hit were thinned out: in the full panel of roughly 83,000, 20% have a hit.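 Cell lines were cultured in 96-well plates, exposed to a single compound concentration, and assessed for percent growth 48 hours later.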 The source made the active and inactive calls. The calls were made as follows: active = growth percent below 10; inactive = the rest.

Key:
Assay in all cases: NCI-60 one-dose screen, 48 h (100 = growth as untreated, 0 = no growth, -100 = all killed)
HCT-15 colon = settings: 10 µM unless noted
HT29 colon = settings: 10 µM unless noted
SNB-75 CNS = settings: 10 µM unless noted
SNB-19 CNS = settings: 10 µM unless noted
U251 CNS = settings: 10 µM unless noted
PC-3 prostate = settings: 10 µM unless noted
SK-MEL-5 melanoma = settings: 10 µM unless noted
UACC-62 melanoma = settings: 10 µM unless noted
LOX IMVI melanoma = settings: 10 µM unless noted
SK-MEL-28 melanoma = settings: 10 µM unless noted
SK-MEL-2 melanoma = settings: 10 µM unless noted
EKVX NSCLC = settings: 10 µM unless noted
SN12C renal = settings: 10 µM unless noted
UO-31 renal = settings: 10 µM unless noted
TK-10 renal = settings: 10 µM unless noted
ACHN renal = settings: 10 µM unless noted
CAKI-1 renal = settings: 10 µM unless noted
HL-60(TB) leukemia = settings: 10 µM unless noted
CCRF-CEM leukemia = settings: 10 µM unless noted
A498 renal = settings: 10 µM

Measured: growth

CN1C(=O)N[C@H]2[C@@H]3NC(=O)c4ccc(Br)n4[C@@H]3C[C@]21O
active: HCT-15 colon 3.29% | HT29 colon -15.6% | SNB-75 CNS -70.3% | SNB-19 CNS -15.6% | U251 CNS -13.8% | PC-3 prostate -11.7% | SK-MEL-5 melanoma -76.7% | UACC-62 melanoma -54.2% | LOX IMVI melanoma -42% | SK-MEL-28 melanoma -34.9% | SK-MEL-2 melanoma -55.5% | EKVX NSCLC -17.4% | SN12C renal -14.1% | UO-31 renal 9.15% | TK-10 renal -16.7% | ACHN renal -24.6% | CAKI-1 renal 6.74% | HL-60(TB) leukemia -20% | CCRF-CEM leukemia -15%

O=C(Nc1ccc([N+](=O)[O-])cc1)C(Cl)(Cl)Cl
inactive: HCT-15 colon 80.8% | HT29 colon 101% | SNB-75 CNS 96.6% | SNB-19 CNS 94.7% | U251 CNS 93.9% | PC-3 prostate 95.1% | SK-MEL-5 melanoma 99.4% | UACC-62 melanoma 84.9% | LOX IMVI melanoma 63.3% | SK-MEL-28 melanoma 103% | SK-MEL-2 melanoma 102% | EKVX NSCLC 89.4% | SN12C renal 95.3% | UO-31 renal 87.3% | TK-10 renal 113% | ACHN renal 86.9% | CAKI-1 renal 83.3% | HL-60(TB) leukemia 108% | CCRF-CEM leukemia 101%

CC1=C(CCCOC(=O)[C@H](N)CC(C)C)C2=C(C)C3(CC3)[C@@](C)(O)C(=O)C2=C1
inactive: HT29 colon 12.6% | SNB-19 CNS 45.4% | U251 CNS 35.9% | PC-3 prostate 28.5% | UACC-62 melanoma 11.3% | LOX IMVI melanoma 41.8% | SK-MEL-28 melanoma 33.8% | EKVX NSCLC 35.2% | SN12C renal 29.3% | HL-60(TB) leukemia 52.3% | CCRF-CEM leukemia 80%
active: HCT-15 colon 4.16% | SNB-75 CNS -7.8% | SK-MEL-5 melanoma -67.6% | SK-MEL-2 melanoma -15.6% | UO-31 renal -42.1% | TK-10 renal -19% | ACHN renal -43% | A498 renal -74.2%

COC1=CC(=O)O[C@@H](/C=C/c2ccc3c(c2)OCO3)C1
active: SK-MEL-2 melanoma -20.1%
inactive: HCT-15 colon 103% | HT29 colon 111% | SNB-75 CNS 116% | SNB-19 CNS 101% | U251 CNS 97.9% | PC-3 prostate 83.5% | SK-MEL-5 melanoma 116% | UACC-62 melanoma 94% | LOX IMVI melanoma 98.2% | SK-MEL-28 melanoma 120% | EKVX NSCLC 114% | SN12C renal 100% | UO-31 renal 87.5% | TK-10 renal 102% | ACHN renal 110% | CAKI-1 renal 107% | HL-60(TB) leukemia 114% | CCRF-CEM leukemia 61.2%

CCOC(=O)[C@@H](C)C[C@H](Cc1ccccc1)NC(=O)c1csc([C@@H](C[C@H](C(C)C)N(C)C(=O)[C@H](CC)NC(=O)[C@H]2CCCCN2C)OC(C)=O)n1
inactive: SNB-75 CNS 25.4% | SNB-19 CNS 19.7% | U251 CNS 11.7% | PC-3 prostate 23.8% | UACC-62 melanoma 30.9% | SK-MEL-28 melanoma 61.8% | SK-MEL-2 melanoma 26.8% | EKVX NSCLC 38.6% | SN12C renal 19.1% | UO-31 renal 33.7% | TK-10 renal 69.6% | ACHN renal 25.9%
active: HCT-15 colon 9.87% | HT29 colon 4.72% | SK-MEL-5 melanoma -52.9% | LOX IMVI melanoma 9.39% | A498 renal -13.5% | HL-60(TB) leukemia -26.4% | CCRF-CEM leukemia 3.51%

CC(=O)OC[C@]1(C)C=C2C(=O)[C@](C)(O)C3(CC3)C(C)=C2[C@H]1O
inactive: CCRF-CEM leukemia 14.6%
active: HCT-15 colon -8.75% | HT29 colon -12% | SNB-75 CNS -91.5% | SNB-19 CNS -16.5% | U251 CNS 1.39% | PC-3 prostate -15.6% | SK-MEL-5 melanoma -62% | UACC-62 melanoma -84.4% | LOX IMVI melanoma -30.3% | SK-MEL-28 melanoma -56% | SK-MEL-2 melanoma -55.1% | EKVX NSCLC -13.7% | SN12C renal -5.94% | UO-31 renal -47.3% | TK-10 renal -15.3% | ACHN renal -12.4% | CAKI-1 renal 1.8% | HL-60(TB) leukemia -12.4%

CC(=O)OCc1cc[c]([Hg][Cl])o1
inactive: HT29 colon 46% | SNB-75 CNS 42.7% | SNB-19 CNS 45.2% | PC-3 prostate 43.8% | SK-MEL-5 melanoma 42.6% | UACC-62 melanoma 47.8% | SK-MEL-28 melanoma 12.3% | SK-MEL-2 melanoma 64.9% | EKVX NSCLC 78.8% | SN12C renal 55.9% | UO-31 renal 83.1% | TK-10 renal 127% | ACHN renal 60.8% | CAKI-1 renal 25.9%
active: HCT-15 colon 5.8% | U251 CNS 7.54% | LOX IMVI melanoma -50.5% | HL-60(TB) leukemia -25.1% | CCRF-CEM leukemia -20%
